# About 83,000 compounds went through this panel and 20% of them were active in at least one assay; those are over-represented in the sample as a whole.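 The test compound was applied at a single concentration to cells in 96-well plates for 48 hours, and percent growth was recorded.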 Unmarked numbers belong to inactive results. Calls of active or inactive are those of the source. The calls were made as follows: active = growth percent below 10; inactive = the rest.
# Legend:
# Test in all cases: NCI-60 one-dose screen, 48 h (100 = growth as untreated, 0 = no growth, -100 = all killed)
# Settings in all cases: 10 µM unless noted
# HCT-15 colon = tested on: HCT-15 colon
# HT29 colon = tested on: HT29 colon
# SNB-75 CNS = tested on: SNB-75 CNS
# SNB-19 CNS = tested on: SNB-19 CNS
# U251 CNS = tested on: U251 CNS
# PC-3 prostate = tested on: PC-3 prostate
# SK-MEL-5 melanoma = tested on: SK-MEL-5 melanoma
# UACC-62 melanoma = tested on: UACC-62 melanoma
# LOX IMVI melanoma = tested on: LOX IMVI melanoma
# SK-MEL-28 melanoma = tested on: SK-MEL-28 melanoma
# SK-MEL-2 melanoma = tested on: SK-MEL-2 melanoma
# EKVX NSCLC = tested on: EKVX NSCLC
# UO-31 renal = tested on: UO-31 renal
# TK-10 renal = tested on: TK-10 renal
# ACHN renal = tested on: ACHN renal
# CAKI-1 renal = tested on: CAKI-1 renal
# A498 renal = tested on: A498 renal
# CCRF-CEM leukemia = tested on: CCRF-CEM leukemia
# MOLT-4 leukemia = tested on: MOLT-4 leukemia
# SN12C renal = tested on: SN12C renal
SMILES,growth (HCT-15 colon),growth (HT29 colon),growth (SNB-75 CNS),growth (SNB-19 CNS),growth (U251 CNS),growth (PC-3 prostate),growth (SK-MEL-5 melanoma),growth (UACC-62 melanoma),growth (LOX IMVI melanoma),growth (SK-MEL-28 melanoma),growth (SK-MEL-2 melanoma),growth (EKVX NSCLC),growth (UO-31 renal),growth (TK-10 renal),growth (ACHN renal),growth (CAKI-1 renal),growth (A498 renal),growth (CCRF-CEM leukemia),growth (MOLT-4 leukemia),growth (SN12C renal)
CC(=O)C1=C(O)C=C2Oc3c(C(=O)/C=C/c4c(Cl)cccc4Cl)c(O)c(C)c(O)c3[C@]2(C)C1=O,-50.4% (active),-18.5% (active),-22.3% (active),-23.7% (active),-33% (active),-3.69% (active),-86.3% (active),-69.7% (active),-51.9% (active),-60.1% (active),-49.1% (active),-0.577% (active),-28.6% (active),-30.8% (active),-15.3% (active),6.78% (active),-72.4% (active),-25.3% (active),-33% (active),–
O=C(COCc1c(-c2ccccc2)no[n+]1[O-])Nc1ccc(C(=O)/C=C/c2ccc3c(c2)OCO3)cc1,104%,132%,120%,97.3%,107%,76.3%,94.4%,97.5%,68.3%,112%,134%,108%,87.4%,–,94.6%,91.7%,111%,82.4%,77.2%,102%
O=C(CCCCN1CCOCC1)Nc1ccc(Cn2nnc3c2C(=O)c2nnn(Cc4ccc(NC(=O)CCCCN5CCOCC5)cc4)c2C3=O)cc1,-37% (active),-28.6% (active),-92.3% (active),-86.2% (active),-85.2% (active),0.413% (active),-95.8% (active),-80% (active),-23.2% (active),-54.9% (active),–,–,10.5%,13.6%,-4.59% (active),7.17% (active),-91.1% (active),-1.29% (active),-37.3% (active),-46.6% (active)
O=C(/C=C/c1ccc(Cl)cc1)/C=C/c1cc2ccccc2[nH]c1=O,69%,-0.317% (active),68.8%,83.4%,11.7%,48.8%,75.2%,52.9%,-44.5% (active),76.1%,98.2%,–,63.9%,119%,74%,108%,–,2.35% (active),15.7%,62.8%
COc1ccc(N(Cc2cc(OC)c(OC)c(OC)c2)C2OC(=O)c3ccccc32)cc1 (configuration not stated),36.1%,5.34% (active),-6.32% (active),53.3%,19.4%,25.2%,18.2%,44.2%,46.2%,55.5%,21.5%,–,53.5%,53.5%,61.5%,45.7%,14%,9.62% (active),19.2%,52.8%
CN(C)CCCC(=O)Nc1ccc(Cn2nnc3c2C(=O)c2nnn(Cc4ccc(NC(=O)CCCN(C)C)cc4)c2C3=O)cc1,94.5%,10.5%,-94.9% (active),82.7%,90.2%,88.1%,50.3%,75.7%,6.92% (active),56.5%,–,–,94.5%,116%,102%,91%,72.9%,16.8%,11.4%,-29.4% (active)
COc1ccc(-c2c3c(nc4n[nH]c(-c5ccc(Cl)cc5)c24)-c2ccccc2C(=O)C3=O)cc1,21.6%,-11.8% (active),54.3%,44.3%,-40.2% (active),7.97% (active),–,-33.7% (active),-50.9% (active),30.4%,-49.8% (active),59%,0.604% (active),-28.7% (active),10.7%,47.1%,53.8%,-6.2% (active),0.0593% (active),–
CC(C)Oc1nc2c(c(=O)n(C)c(=O)n2C)n1C,106%,96.6%,88%,96.4%,99.7%,90.7%,–,96.5%,98.9%,105%,107%,103%,91.3%,95.3%,101%,100%,106%,95.3%,94.4%,108%
COc1ccc2nc3cc(Cl)ccc3c(N3CCN(c4ccnc(N5CCOCC5)n4)CC3)c2c1,8.96% (active),-18.2% (active),66.8%,95.5%,64.2%,67.2%,88.4%,91.9%,-59% (active),35.9%,–,–,57.2%,63.7%,27.4%,59.7%,–,-18.4% (active),–,32.3%
COc1ccc(-c2c(C)noc2-c2ccc(O)cc2O)cc1,68.8%,102%,90.9%,104%,93.8%,71.8%,80.4%,90.7%,–,105%,101%,–,87.3%,99.8%,90.3%,95.8%,88%,71.7%,59.1%,85.7%

# Reference: PubChem BioAssay (NCI)
